Test results taken from PubChem BioAssay.
The source made the active and inactive calls.

How the values were obtained:
[1] = binders of probe aFSTL3 on microarray, primary screen, stem cell growth factor project, biochemical, small-molecule microarray, fluorescence 635/667 (AID 1064); details: higher = more signal;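 also: measures binding of the biotinylated anti-FSTL3 antibody to printed compounds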
[2] = binders from COS7 lysate, DM2A8 probe, primary screen, torsin A project, cell lysate, small-molecule microarray, fluorescence 635/667 (AID 1065); details: higher = more signal, COS7 lysate expressing mutant human TOR1A
[3] = binders of probe aFGF2 on microarray, primary screen, stem cell growth factor project, biochemical, small-molecule microarray, fluorescence 635/667 (AID 1067); details: higher = more signal;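 also: measures binding of biotinylated aFGF2 protein to printed compounds on slides; z-score merges feature fluorescence and signal-to-noise across triplicate slides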
[4] = binders of probe aFGF10 on microarray, primary screen, stem cell growth factor project, biochemical, small-molecule microarray, fluorescence 635/667 (AID 1071); details: higher = more signal;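 also: score merges 667 nm spot intensity and signal to noise from triplicate slides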
[5] = target: Neurogenic locus notch homolog protein 2 (Homo sapiens) (UniProt Q04721); test: Notch2 binders on small-molecule microarrays, primary screen, biochemical, small-molecule microarray, 635 nm fluorescence, stem cell growth factors (AID 1073); details: Notch2 binding, higher = more signal
[6] = target: Pro-neuregulin-1, membrane-bound isoform (Homo sapiens) (UniProt Q02297); test: NRG1 binders on small-molecule microarrays, primary screen, psychiatric disease protein project, biochemical, small-molecule microarray, fluorescence 635/667 (AID 1075); details: NRG1 binding, 635 nm fluorescence, higher = more signal;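 also: score combines 667 nm spot fluorescence with signal to noise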
[7] = system: Neuregulin-1 EGF-like domain; test: binders of neuregulin-1 EGF-like domain, primary screen, biochemical, small-molecule microarray, 635 nm fluorescence (AID 1081); details: small-molecule microarray binding, higher = more signal;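 also: binding of the protein to compounds printed on small-molecule microarray slides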
[8] = FRG1 promoter luciferase signal modulators, primary screen, FRG1 inhibition for FSHD, cell-based, C2C12 myotubes, firefly/Renilla luciferase, luminescence (AID 1084); details: higher = more signal, called active from +8 up or from −8 down
[9] = binders of probe aFST on microarray, primary screen, stem cell growth factor project, biochemical, small-molecule microarray, fluorescence 635/667 (AID 1086); details: higher = more signal;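 also: score merges 667 nm fluorescence with signal-to-noise of each printed compound spot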
[10] = binders of probe aHhip on microarray, primary screen, stem cell growth factor project, biochemical, small-molecule microarray, fluorescence 635/667 (AID 1087); details: higher = more signal;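 also: score merges spot fluorescence at 667nm with spot signal to noise ratio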
[11] = system: PRMT1 (protein arginine N-methyltransferase 1); test: PRMT1 binders on small-molecule microarrays, primary screen, biochemical, small-molecule microarray, 635 nm fluorescence (AID 1088); details: small-molecule microarray binding, higher = more signal;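 also: binding of Prmt1 protein to compounds spotted on small-molecule microarray slides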
[12] = yeast growth modulation, basal conditions, primary screen, YJM789 clinical isolate, OD600, 24 h (AID 1089);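 also: growth of clinical yeast isolate S. cerevisiae YJM 789 seeded 1000 cells per well; test concentration not given here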; details: S. cerevisiae YJM789 growth, higher = more signal, called active from +8 up or from −8 down
[13] = fission yeast growth modulation, primary screen, strain 972, OD600, 24 h, no modulator (AID 1090);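 also: basal condition with compound alone and no growth modifier present; test concentration not given here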; details: S. pombe 972 growth, higher = more signal, called active from +8 up or from −8 down
[14] = S. cerevisiae growth modulation with rapamycin, primary screen, strain BY4716, OD600, 96 h (AID 1091); details: higher = more signal, called active from +8 up or from −8 down; also: test concentration not given here
[15] = target: Torsin-1A-interacting protein 2 (Homo sapiens) (UniProt Q8NFQ8); test: LULL1 binders on small-molecule microarray, primary screen, cell lysate, human LULL1 lysate, 635/667 nm fluorescence (AID 1092); details: hLULL1 lysate binding, 635 nm fluorescence, higher = more signal;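 also: probe is lysate of COS7 cells overexpressing human LULL1; score merges per-feature 667 nm fluorescence with signal-to-noise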
[16] = E. coli growth modulation, two-sided OD650, primary screen, E. coli filamentation project, strain DRC41, 24 h (AID 1093); details: OD650, 24 h, higher = more signal, called active from +8 up or from −8 down;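 also: MC1000 strain lacking acrAB efflux and sulA so SOS filamentation is blocked; test concentration not given here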
[17] = small-molecule microarray binders of probe aLefty2, primary screen, biochemical, biotinylated probe, 635/667 nm fluorescence (AID 1094); details: higher = more signal;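 also: score merges spot fluorescence near 667 nm with spot signal-to-noise ratio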
[18] = system: Noggin (protein binding on small-molecule microarray); test: Noggin binders on small-molecule microarray, primary screen, biochemical, 635/667 nm fluorescence (AID 1095); details: 635 nm fluorescence, higher = more signal;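 also: score merges 667 nm feature fluorescence with signal to noise over triplicate slides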
[19] = target: Neurogenic locus notch homolog protein 3 (Homo sapiens) (UniProt Q9UM47); test: NOTCH3 binders on small-molecule microarray, primary screen, biochemical, 635/667 nm fluorescence (AID 1096); details: NOTCH3 binding, 635 nm fluorescence, higher = more signal
[20] = small-molecule microarray binders of probe aEGFR, primary screen, biochemical, biotinylated probe, 635/667 nm fluorescence (AID 1097); details: higher = more signal;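 also: probe is a biotinylated anti-EGFR antibody binding compounds printed on slides; score combines fluorescence near 667 nm and signal to noise of each spot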

Chain of Neurogenic locus notch homolog protein 2 (Homo sapiens) (Q04721 whole entry, looked up, canonical isoform): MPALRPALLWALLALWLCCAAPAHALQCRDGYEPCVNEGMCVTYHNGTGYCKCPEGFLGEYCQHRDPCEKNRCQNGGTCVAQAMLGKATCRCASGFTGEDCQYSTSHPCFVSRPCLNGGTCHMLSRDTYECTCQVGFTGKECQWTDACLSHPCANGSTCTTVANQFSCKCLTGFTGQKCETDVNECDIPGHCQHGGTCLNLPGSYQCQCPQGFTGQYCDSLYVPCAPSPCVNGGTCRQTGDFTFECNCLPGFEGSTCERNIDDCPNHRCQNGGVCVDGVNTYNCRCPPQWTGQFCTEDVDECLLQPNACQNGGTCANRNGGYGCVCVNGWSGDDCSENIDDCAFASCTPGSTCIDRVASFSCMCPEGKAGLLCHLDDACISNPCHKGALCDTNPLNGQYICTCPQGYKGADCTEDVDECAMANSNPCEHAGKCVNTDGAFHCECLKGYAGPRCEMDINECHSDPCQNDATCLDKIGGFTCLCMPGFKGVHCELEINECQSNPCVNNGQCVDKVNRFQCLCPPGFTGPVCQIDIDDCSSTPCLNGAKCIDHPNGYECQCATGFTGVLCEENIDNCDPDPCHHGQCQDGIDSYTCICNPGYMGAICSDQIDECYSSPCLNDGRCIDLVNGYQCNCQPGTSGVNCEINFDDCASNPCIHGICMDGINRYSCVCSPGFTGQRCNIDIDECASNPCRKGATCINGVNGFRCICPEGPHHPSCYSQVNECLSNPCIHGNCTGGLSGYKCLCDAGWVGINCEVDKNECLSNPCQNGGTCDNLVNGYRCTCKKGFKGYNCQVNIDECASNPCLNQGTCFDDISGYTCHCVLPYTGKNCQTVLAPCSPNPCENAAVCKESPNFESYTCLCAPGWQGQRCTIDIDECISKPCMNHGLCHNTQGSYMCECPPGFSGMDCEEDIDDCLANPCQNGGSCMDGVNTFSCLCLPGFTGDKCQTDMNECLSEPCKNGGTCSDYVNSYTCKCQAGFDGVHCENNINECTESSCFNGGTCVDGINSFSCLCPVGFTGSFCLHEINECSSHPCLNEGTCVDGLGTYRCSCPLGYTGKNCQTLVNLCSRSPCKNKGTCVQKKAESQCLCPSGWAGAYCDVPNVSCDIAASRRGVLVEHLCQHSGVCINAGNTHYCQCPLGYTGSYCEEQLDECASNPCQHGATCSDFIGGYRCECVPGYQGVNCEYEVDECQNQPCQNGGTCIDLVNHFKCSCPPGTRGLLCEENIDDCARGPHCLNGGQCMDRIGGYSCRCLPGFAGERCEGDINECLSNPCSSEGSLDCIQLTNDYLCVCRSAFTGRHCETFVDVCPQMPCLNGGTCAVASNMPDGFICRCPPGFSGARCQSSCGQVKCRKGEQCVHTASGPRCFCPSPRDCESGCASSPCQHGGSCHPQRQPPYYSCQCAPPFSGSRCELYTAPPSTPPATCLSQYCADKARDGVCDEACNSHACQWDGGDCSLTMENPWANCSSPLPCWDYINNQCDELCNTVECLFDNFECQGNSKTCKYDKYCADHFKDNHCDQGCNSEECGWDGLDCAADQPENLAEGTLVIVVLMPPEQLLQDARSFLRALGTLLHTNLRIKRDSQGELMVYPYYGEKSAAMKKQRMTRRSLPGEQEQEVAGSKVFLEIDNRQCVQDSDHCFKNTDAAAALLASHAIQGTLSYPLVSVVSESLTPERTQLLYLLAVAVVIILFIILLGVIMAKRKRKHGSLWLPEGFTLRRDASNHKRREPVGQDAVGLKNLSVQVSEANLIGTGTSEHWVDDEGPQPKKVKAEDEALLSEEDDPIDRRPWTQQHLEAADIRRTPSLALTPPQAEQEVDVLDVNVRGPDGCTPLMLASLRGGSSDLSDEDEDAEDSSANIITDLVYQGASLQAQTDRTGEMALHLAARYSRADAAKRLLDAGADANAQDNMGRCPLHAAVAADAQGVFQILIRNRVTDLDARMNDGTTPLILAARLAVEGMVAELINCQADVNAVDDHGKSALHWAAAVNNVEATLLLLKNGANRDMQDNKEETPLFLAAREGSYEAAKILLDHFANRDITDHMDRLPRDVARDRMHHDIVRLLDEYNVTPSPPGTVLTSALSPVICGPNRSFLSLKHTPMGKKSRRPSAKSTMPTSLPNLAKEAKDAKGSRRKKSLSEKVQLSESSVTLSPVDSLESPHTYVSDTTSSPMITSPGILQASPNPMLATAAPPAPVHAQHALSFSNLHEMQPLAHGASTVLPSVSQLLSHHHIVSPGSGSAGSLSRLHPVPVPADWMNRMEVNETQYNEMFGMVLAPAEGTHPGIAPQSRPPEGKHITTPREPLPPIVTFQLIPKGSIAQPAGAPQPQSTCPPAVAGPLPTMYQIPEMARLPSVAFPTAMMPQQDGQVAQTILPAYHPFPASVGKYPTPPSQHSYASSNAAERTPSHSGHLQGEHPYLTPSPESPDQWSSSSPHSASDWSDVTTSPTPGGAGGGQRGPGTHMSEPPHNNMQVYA
Chain of Pro-neuregulin-1, membrane-bound isoform (Homo sapiens) (Q02297 whole entry, looked up, the tested form may be a part, canonical isoform): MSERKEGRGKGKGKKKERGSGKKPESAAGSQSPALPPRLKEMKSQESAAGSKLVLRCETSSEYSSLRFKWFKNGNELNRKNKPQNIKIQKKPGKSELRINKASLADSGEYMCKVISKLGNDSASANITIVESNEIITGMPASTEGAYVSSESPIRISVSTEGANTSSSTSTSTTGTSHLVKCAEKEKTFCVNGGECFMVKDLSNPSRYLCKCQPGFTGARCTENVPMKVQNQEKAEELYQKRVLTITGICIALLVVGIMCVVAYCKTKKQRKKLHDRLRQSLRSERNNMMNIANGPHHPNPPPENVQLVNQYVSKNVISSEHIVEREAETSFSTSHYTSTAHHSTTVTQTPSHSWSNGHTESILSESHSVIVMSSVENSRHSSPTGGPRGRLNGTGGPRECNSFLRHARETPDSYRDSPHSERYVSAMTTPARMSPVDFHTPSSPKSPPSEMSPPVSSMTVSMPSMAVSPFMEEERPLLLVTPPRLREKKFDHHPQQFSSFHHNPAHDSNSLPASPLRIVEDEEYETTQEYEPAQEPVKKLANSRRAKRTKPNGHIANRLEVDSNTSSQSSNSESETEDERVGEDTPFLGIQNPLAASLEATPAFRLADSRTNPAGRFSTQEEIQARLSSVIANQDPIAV
Chain of Torsin-1A-interacting protein 2 (Homo sapiens) (Q8NFQ8 whole entry, looked up): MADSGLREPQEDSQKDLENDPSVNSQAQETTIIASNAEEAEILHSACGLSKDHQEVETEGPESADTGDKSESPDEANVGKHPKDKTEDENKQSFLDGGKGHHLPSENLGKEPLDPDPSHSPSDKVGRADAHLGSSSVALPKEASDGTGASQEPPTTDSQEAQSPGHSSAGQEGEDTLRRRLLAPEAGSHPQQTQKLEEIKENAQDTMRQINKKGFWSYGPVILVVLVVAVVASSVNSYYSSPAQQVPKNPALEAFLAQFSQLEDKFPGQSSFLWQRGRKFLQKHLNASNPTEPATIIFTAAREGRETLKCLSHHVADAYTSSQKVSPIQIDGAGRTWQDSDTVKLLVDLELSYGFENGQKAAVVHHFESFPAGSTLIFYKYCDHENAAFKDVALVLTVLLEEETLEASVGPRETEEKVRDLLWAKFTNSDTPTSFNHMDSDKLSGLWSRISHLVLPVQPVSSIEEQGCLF

Row | SMILES | composite z-score [1] | composite z-score [2] | composite z-score [3] | composite z-score [4] | composite z-score [5] | composite z-score [6] | composite z-score [7] | z-score [8] | composite z-score [9] | composite z-score [10] | composite z-score [11] | z-score [12] | z-score [13] | z-score [14] | composite z-score [15] | z-score [16] | composite z-score [17] | composite z-score [18] | composite z-score [19] | composite z-score [20]
1 | CC(C)C(CO)N1C(=O)[C@@H]2C3C(=O)OCCC/C=C\[C@H]3OC23C=CCN(CCN2CCOCC2)C(=O)[C@@H]13 (stereo not given in full) | -0.364 | -0.306 | -0.116 | -0.294 | -0.853 | -0.197 | 0.366 | 1.3 (inactive) | -0.139 | 0.0623 | 0.463 | 0.366 (inactive) | -0.21 (inactive) | 0.205 (inactive) | -0.272 | -0.241 (inactive) | -0.245 | 0.0867 | 0.0008 | -0.146
2 | C=CCC(OC(C)=O)[C@@H]1[C@@H](N(Cc2ccc(-c3ccccc3)cc2)C(=O)c2ccc(-c3ccccc3)cc2)c2cc(OCCCO)ccc2N1C(=O)Cc1ccc2ccccc2c1 (stereo not given in full) | -0.519 | 0.574 | -0.117 | 0.0381 | 0.186 | 0.0278 | -0.6 | 0.187 (inactive) | 0.2 | -0.0631 | 0.758 | -0.609 (inactive) | -0.214 (inactive) | 0.218 (inactive) | 0.765 | -0.763 (inactive) | -0.119 | 0.233 | 0.3 | -0.17
3 | COc1ccc([C@H]2OC[C@@H]3C[C@@H](Cc4ccccc4)C(=O)N32)cc1 | -0.446 | 0.466 | 0.0216 | 0.526 | 0.426 | -0.103 | 1.11 | -3.02 (inactive) | 0.357 | 0.115 | 0.758 | -2.03 (inactive) | -3.18 (inactive) | 4.07 (inactive) | 0.0239 | -0.468 (inactive) | -0.103 | 0.892 | 0.75 | -0.0299
4 | CCOC(=O)[C@H]1C/C=C/C[C@H](C(=O)OCC)C(=O)O[C@H]2[C@@H](OC)O[C@H](CO)[C@@H](OC(=O)c3c(OC)cccc3OC)[C@@H]2OC1=O | 1.03 | 0.321 | -0.0275 | 0.259 | 0.297 | 1.12 | 1.02 | 0.418 (inactive) | 0.951 | 1.32 | 1.33 | 0.172 (inactive) | -1.13 (inactive) | 3.72 (inactive) | 2.86 | -0.901 (inactive) | 0.573 | 1.15 | 0.982 | -0.0921
5 | CCCC[C@@H]1C[C@H]1[C@@H](NC(=O)c1ccco1)c1ccc(-c2ccccc2)cc1 | -0.207 | -0.194 | -0.176 | 0.203 | 0.571 | -0.343 | 1.02 | 1.85 (inactive) | 0.425 | 0.0922 | 1.11 | 0.186 (inactive) | 0.316 (inactive) | 0.569 (inactive) | -0.397 | -1.45 (inactive) | 0.0682 | 0.61 | 0.234 | 0.0258
6 | COc1cc2c(cc1OC)CN(C(=O)[C@H]1[C@@H]3C(=O)O[C@@H](c4ccccc4)[C@@H](c4ccccc4)N3[C@@H](c3ccc(O)cc3)[C@]13C(=O)Nc1ccc(C#CCCO)cc13)CC2 | 0.0257 | 0.322 | -0.0659 | 0.519 | 0.0774 | 1.63 | 1.28 | -0.845 (inactive) | -0.0227 | -0.125 | 1.56 | 1 (inactive) | -0.0822 (inactive) | 1.91 (inactive) | 2.44 | 1.32 (inactive) | -0.145 | 0.837 | 0.434 | -0.152
7 | CCCC[C@@H]1C[C@H]1[C@@H](NC(=O)c1cccs1)c1ccc(-c2ccccc2)cc1 | 0.108 | 0.0945 | 0.189 | 0.486 | 0.146 | -0.0051 | 0.411 | -0.621 (inactive) | 0.151 | 0.2 | 0.464 | 0.227 (inactive) | -3.7 (inactive) | -1.24 (inactive) | 1.09 | -0.692 (inactive) | -0.121 | 0.692 | 0.428 | -0.0688
8 | C=CCNC(=O)[C@@H]1[C@H]2C(=O)O[C@H](c3ccccc3)[C@H](c3ccccc3)N2[C@H](c2ccc(O)cc2)[C@@]12C(=O)Nc1ccc(C#CCNC(N)=O)cc12 | 0.0358 | 0.135 | -0.114 | -0.172 | -0.383 | 0.623 | -0.0033 | 1.57 (inactive) | -0.633 | -0.226 | 0.575 | -0.358 (inactive) | 0.112 (inactive) | 1.69 (inactive) | 2.13 | -1.11 (inactive) | -0.117 | 0.385 | 0.0332 | -0.172
9 | CC(C)N1C(=O)C[C@@](C(=O)NCC(F)(F)F)(c2ccc([N+](=O)[O-])cc2)[C@H]1c1ccc(CO)cc1 | 0.27 | 0.513 | -0.147 | -0.336 | -0.545 | 0.769 | 0.541 | -0.468 (inactive) | -0.531 | -0.0994 | 1.55 | -0.804 (inactive) | -1.63 (inactive) | -1.63 (inactive) | 3.32 | -0.29 (inactive) | -0.195 | 0.493 | 0.356 | -0.0987
